Results on eight compounds are retold here after PubChem BioAssay (NCATS).

The nature of assay [1]: qHTS assay for cell viability of HEK293 cells (AID 743288; active = well fitted curve in the direction sought with a large enough effect; an effect the other way counts as inactive or inconclusive; also: % is scaled to controls: 0 for no effect and ±100 for the full control effect; nearly all actives have a fitted effect of over 50% in size). The conditions noted are these: ATP luminescence (CellTiter-Glo), 18 h, stronger effect = lower value. The method, boiled down:
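Parental HEK293 cells, 2,000 per well, preincubated at least 5 h at 37 C, then exposed to compounds in DMSO for 18 h at 37 C. Viability by CellTiter-Glo ATP luminescence after 30 min at room temperature.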
On the technique in general: In qHTS, concentration-response curves come from the screen itself.

Assay [2] is described as follows: qHTS assay for cell viability of the p53RE-bla HCT-116 cell line (AID 743292; active = well fitted curve in the direction sought with a large enough effect; an effect the other way counts as inactive or inconclusive; also: % is scaled to controls: 0 for no effect and ±100 for the full control effect; nearly all actives have a fitted effect of over 55% in size). The conditions noted are these: p53RE-bla HCT-116 viability, ATP luminescence, 16 h; series mostly up to 95 µM. The method, boiled down: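 After plating at 4,000 cells per well and a 5 h rest at 37 C, HCT-116 cells carrying p53RE-bla received test chemicals in DMSO. Sixteen hours later at 37 C, CellTiter-Glo was added and luminescence recorded following 30 min at room temperature.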

Assay [3] can be described thus: qHTS profiling of the MIPE4 collection as inhibitors of Plasmodium falciparum (3D7) proliferation (AID 743344).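 Also: scaled between DMSO vehicle wells and 0.29 µM artemisinin as full inhibition.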 The conditions noted are these: P. falciparum 3D7 in erythrocytes, SYBR Green DNA fluorescence, 72 h; at 28.5 µM (top of the series) unless noted. In outline: (§1)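 Erythrocytes infected with P. falciparum (0.3% parasitemia, 2.5% hematocrit) incubated with compounds 72 h at 37 C, 5% CO2. Lysis with saponin/Triton buffer containing SYBR Green I, overnight at room temperature in the dark; DNA fluorescence (485/535 nm) normalised to 0.29 uM artemisinin and DMSO.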

The nature of assay [4]: qHTS profiling of the MIPE4 collection as inhibitors of Plasmodium falciparum (DD2) proliferation (AID 743345). The conditions noted are these: P. falciparum Dd2 in erythrocytes, SYBR Green DNA, 72 h; at 28.5 µM (top of the series) unless noted. The method, boiled down:
as §1

Assay [5] is described as follows: qHTS profiling of the MIPE4 collection as inhibitors of Plasmodium falciparum (DD2) proliferation (Rep 2) (AID 743346). The note with it: P. falciparum Dd2 in erythrocytes, SYBR Green DNA, 72 h; at 28.5 µM (top of the series) unless noted. In outline:
as §1

A short description of assay [6]: qHTS profiling for inhibitors of Plasmodium falciparum (3D7) proliferation (AID 743322).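 Also: infected erythrocytes exposed to compound for 72 h before lysis; 100% = DMSO vehicle wells and 0% = 0.29 µM artemisinin.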 The note with it: P. falciparum 3D7 proliferation; at 28.7 µM (top of the series). In outline:
as §1

Assay [7] can be described thus: qHTS profiling for inhibitors of Plasmodium falciparum (DD2) proliferation (AID 743323). The note with it: lower = more inhibition; at 28.7 µM (top of the series). The method, boiled down: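 1536-well qHTS; infected RBCs 0.3% parasitemia/2.5% Hct final; cpd 72 h 37 C 5% CO2; lysis buffer + SYBR Green I, o/n RT dark; FI 485/535; norm. to 0.29 uM artemisinin and DMSO, plate-stack corrected.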

A short description of assay [8]: qHTS profiling for inhibitors of Plasmodium falciparum (HB3) proliferation (AID 743324; active = well fitted curve in the direction sought with a large enough effect; an effect the other way counts as inactive or inconclusive;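 also: 100% = DMSO vehicle wells and 0% = artemisinin-treated control wells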). The conditions noted are these: Plasmodium falciparum HB3 blood-stage proliferation; at 28.7 µM (top of the series). In outline: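 P. falciparum HB3 grown in erythrocytes (0.3% parasitemia, 2.5% hematocrit final) with compound for 72 h at 37 C, 5% CO2. Parasite DNA detected by SYBR Green after saponin/triton lysis overnight; normalized to 0.29 uM artemisinin and DMSO.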

Assay [9] is described as follows: qHTS profiling of the MIPE4 collection as inhibitors of Plasmodium falciparum (HB3) proliferation (AID 743347).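 Also: plate controls were DMSO vehicle wells for no effect and artemisinin wells for full effect.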 The note with it: P. falciparum HB3 in erythrocytes, SYBR Green DNA, 72 h; at 28.5 µM (top of the series) unless noted. In outline: as §1
The nature of assay [10]: qHTS Assay for Identifying Gametocytocidal Compounds (AID 743244; active = well fitted curve in the direction sought with a large enough effect; an effect the other way counts as inactive or inconclusive;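 also: % is scaled to controls: 0 for no effect and ±100 for the full control effect; actives lower the fluorescent signal which means gametocytes are killed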). The note with it: P. falciparum 3D7 stage III-V gametocytes, alamarBlue, 72 h; max response: stronger effect = lower value. In outline:
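Late gametocytes (III–V), P. falciparum 3D7; 72 h drug, then 24 h alamarBlue; resazurin reduction read by fluorescence.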

Inconclusive results are not listed. The source made the active and inactive calls. Unless noted, no rule for the calls is given here.

Consider `Cc1cc(O)c2c(c1)C(=O)c1cccc(O)c1C2=O`, for which, in assay [1], the max response is -7.7% (inactive). Moreover, the compound was called inactive in assay [2]. In assay [3], this compound had a parasite growth, % of DMSO control of 91.5%. In addition, the parasite growth remaining, % of DMSO control (lower = more inhibition) in assay [4] came out at 85.9%. The parasite growth, % of control (lower = inhibition) in assay [5] was 121%.
Consider `c1ccc2c(Oc3nc(Nc4ccc(N5CCOCC5)cc4)c4ncn(C5CCCCC5)c4n3)cccc2c1`, for which the remaining parasite growth % (stronger effect = lower value) in assay [6] was -0.456%. Besides, the activity, percent of control in assay [7] worked out at 1.45%. Also, the remaining proliferation (% of control), lower = more inhibition in assay [8] was -1.02%. In addition, the parasite growth, % of DMSO control in assay [3] was found to be 6.5%. Moreover, in [9], the growth, % of control was found to be 9.45%.
On to `CN[C@H](CC(C)C)C(=O)N[C@H]1C(=O)N[C@@H](CC(N)=O)C(=O)N[C@@H]2C(=O)N[C@H]3C(=O)N[C@H](C(=O)N[C@H](C(=O)O)c4cc(O)cc(O)c4-c4cc3ccc4O)[C@H](O)c3ccc(c(Cl)c3)Oc3cc2cc(c3O[C@@H]2O[C@H](CO)[C@@H](O)[C@H](O)[C@@H]2O[C@H]2C[C@](C)(N)[C@H](O)[C@H](C)O2)Oc2ccc(cc2Cl)[C@H]1O`, for which the max response in [10] was -6.25% (inactive). This compound returned a parasite growth, % of DMSO control in assay [3] of 387%.
For `C#CCC(Cc1cnc2nc(N)nc(N)c2n1)c1ccc(C(=O)N[C@@H](CCC(=O)O)C(=O)O)cc1` (stereo partly drawn), the max response in [10] is 4% (inactive). The compound also registered a parasite growth, % of DMSO control in [3] of 21.7%. In assay [4], the parasite growth remaining, % of DMSO control (lower = more inhibition) amounted to 8.51%. Further, the parasite growth, % of control (lower = inhibition) in assay [5] was 9.31%. The compound further came in with a growth, % of control in assay [9] of 18%.
In the case of `Nc1ccn(C[C@@H](CO)OCP(=O)(O)O)c(=O)n1`, in [10], the max response was 0.0749% (inactive).
In turn, `CCOc1cc2c(c(F)c1OCC)C(=N)N(CC(=O)c1cc(N3CCOCC3)c(OC)c(C(C)(C)C)c1)C2` registered a parasite growth, % of DMSO control in [3] of 5.53%. Moreover, the parasite growth remaining, % of DMSO control (lower = more inhibition) in [4] is 7.24%. In addition, in assay [5], the parasite growth, % of control (lower = inhibition) was found to be 11.7%. The compound further gave a growth, % of control in [9] of 6.22%.
In assay [3], `CC(=O)O[C@H]1C[C@@H]2CC[C@H]3[C@H]4C[C@H]([N+]5(C)CCCCC5)[C@@H](OC(C)=O)[C@@]4(C)CC[C@@H]3[C@@]2(C)C[C@H]1N1CCCCC1` registered a parasite growth, % of DMSO control of 40.5%. Besides, the parasite growth remaining, % of DMSO control (lower = more inhibition) in assay [4] was determined as 64%. In assay [5], the parasite growth, % of control (lower = inhibition) stood at 37.1%.
For `N#Cc1cc(NC(=O)Nc2nnc(-c3ccncc3)s2)ccc1-c1cn[nH]c1`, in that order: 45.1%, 101% and 74.6%.
